Measurements published in PubChem BioAssay AID1850 (Southern Research Specialized Biocontainment Screening …, 2009).
Values joined by “and” are separate entries in the source; they are usually repeats but may differ in a detail not shown here. Equal entries are not always repeated. Among all 310,000 compounds or so, about 1,000 (0.32%) were called active. The list is a sample of the results. Potency and affinity values are given separately. Unmarked numbers belong to inactive results. The rule behind the calls is not given here.

Test: Inhibition of PhoP regulon, Salmonella typhi GFP reporter cells, confirmation, 4 h (AID 1850);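 note: 0% = induced wells with vehicle and 100% = uninduced wells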
Settings: Salmonella Typhi PhoP-promoter GFP reporter, fluorescence, at 50 µM, stronger effect = higher value

| Structure (SMILES) | inhibition |
| --- | --- |
| Cc1onc(-c2ccccc2Cl)c1C(=O)Nc1ccccc1C(N)=O | 7.75% |
| O=C(Nc1nnc(-c2ccc(F)cc2)s1)c1ccco1 | 2.98% |
| O=C(O)/C(=C\c1cccs1)c1ccc(F)cc1 | -11.8% |
| CNC(=O)C1C2C=CC3(O2)C1C(=O)N(CCOC)C3C(=O)NCc1ccc(OC)cc1 (stereo not drawn) | 16.8% |
| CC1CCCCC1NC(=O)CN(C)S(=O)(=O)c1cccc2cccnc12 (stereo not drawn) | 10.4% |
| CC(=O)c1c(C(C)=O)c(C)n(-c2ccc(N)c(C)c2)c1C | -3.65% |
| Cc1ccc(C)c(/C=C/C(=O)c2ccccc(=O)c2O)c1 | -3.4% |
| Cc1ccc(/C=C/C(=O)c2ccccc(=O)c2O)c(C)c1 | -6.97% |
| CCC(C)NC(=O)CSc1nc2ccc(N3CCOCC3)cc2c(=O)n1CCc1ccccc1 (stereo not drawn) | -0.99% |
| Cc1cc(C(=O)N/N=C/c2c(C)n(C)c3ccccc23)n[nH]1 | -9.94% |
| O=C(O)[C@@H]1CC(O)CN1C(=O)CCc1c[nH]c2ccccc12 (stereo partly drawn) | 6.6% |
| CN(C)CC/C=C1/c2ccccc2Sc2ccc(Cl)cc21 | 21% |
| CN(C)CC/C=C1\c2cc(F)ccc2CSc2ccccc21 | 1.61% |
| CN(C)CC/C=C1\c2cc(Cl)ccc2Sc2cc(F)c(F)cc21 | 10.9% |
| CN(C)CC/C=C1/c2cc(F)ccc2CSc2ccc(F)cc21 | -7.52% |
| CN(C)CC/C=C1/c2ccccc2Sc2c(O)cc(Cl)cc21 | 14.1% |
| CN(C)CC/C=C1/c2ccc(F)cc2Sc2ccc(Cl)cc21 | -10.8% |
| COc1cc2c(cc1Cl)/C(=C\CCN(C)C)c1ccccc1S2 | 2.09% |
| COc1cc(Cl)cc2c1Sc1ccccc1/C2=C/CCN(C)C | -4.02% |
| Cc1cccc(OCCCC(=O)Nc2ccc(S(N)(=O)=O)cc2)c1 | -6.31% |
| CCCCCCSc1ccc(-c2nc3ccccn3c2NCCCC)cc1 | -1.64% |
| CC(C)CC(=O)c1c[nH]c(C(=O)NCCCN2CCOCC2)c1 | 0.393% |
| CCc1nnc(NC(=O)C=C(C)C)s1 | -12.1% |
| O=C(CSc1nccn1-c1ccccc1)NCc1ccc(F)cc1 | 5.7% |

| Structure (SMILES) | inhibition |
| --- | --- |
| Cc1cc(C)cc(NC(=O)N2CCC(NC(=O)c3ccco3)CC2)c1 | -4.45% |
| COc1cc(C2(O)CCCCC2C)cc(OC)c1OC (stereo not drawn) | 0.64% |
| CC(C)C(C(=O)NCc1ccco1)N(Cc1ccco1)C(=O)CNS(=O)(=O)c1ccc(F)cc1 (stereo not drawn) | -1.96% |
| COc1ccc(Cl)cc1NC(=S)NCc1cccs1 | -1.43% |
| Cc1ccc(NC(=O)c2cc(NC(=O)C3CC=CCC3C(=O)O)ccc2N2CCOCC2)cc1 (stereo not drawn) | -15.3% |
| C/C(=N\NC(=O)c1ccc(F)cc1)c1ccc(NC(=O)Cc2ccccc2)cc1 | -10.7% |
| COc1ccc(-c2cc(C(=O)NCC3CCCO3)c3ccccc3n2)c(OC)c1 (stereo not drawn) | -4% |
| COc1cccc(-c2nc(NCC3CCCO3)c3ccccc3n2)c1O (stereo not drawn) | 0.02% |
| COc1ccc(S(=O)(=O)Nc2nc3ccccc3nc2NCC2CCCO2)cc1 (stereo not drawn) | -1.23% |
| Oc1ccccc1Nc1nc(NCC2CCCO2)c2ccccc2n1 (stereo not drawn) | 19.4% |
| Oc1ccccc1-c1nc(NCC2CCCO2)c2ccccc2n1 (stereo not drawn) | -0.56% |
| COc1ccccc1Nc1nc(NCC2CCCO2)c2ccccc2n1 (stereo not drawn) | 29.6% |
| Oc1ccc(Cl)cc1Nc1nc(NCC2CCCO2)c2ccccc2n1 (stereo not drawn) | 3.79% |
| c1ccc2c(NCC3CCCO3)nc(N3CCOCC3)nc2c1 (stereo not drawn) | 0.7% |
| O=C1CN=C(c2ccc[nH]2)c2cc(Cl)ccc2N1 | -4.67% |
| COC(=O)C1SCC2C(=O)N(Cc3cccc(C)c3)CC(=O)N21 (stereo not drawn) | 0.26% |
| CN1C(=S)SC(C)(C)C1(C)NO (stereo not drawn) | -6.1% |
| O=C(CSc1nccn1Cc1ccccc1)Nc1ccccc1 | -2.04% |
| CN(C)N1C(N)=C(C#N)C(c2ccc3c(c2)OCO3)C2=C1CC(C)(C)CC2=O (stereo not drawn) | -10.5% |
| c1ccc(-c2nc(NCC3CCCO3)c3ccccc3n2)nc1 (stereo not drawn) | 2.1% |
| CC(C)Oc1ccc(-c2nc(NCC3CCCO3)c3ccccc3n2)cc1 (stereo not drawn) | -13.6% |
| O=C(CN1CCN(c2ccc([N+](=O)[O-])cc2Cl)CC1)N1CCOCC1 | 2.81% |
| CC[N+](C)(C)CCN(Cc1ccc(Cl)cc1)c1ccccn1 | 1.18% |
| COc1ccc(CN(CCN(C)C)c2ccccn2)cc1 | -13% and 6.04% |
